About 83,000 compounds went through this panel and 20% of them were active in at least one assay; those are over-represented in the sample as a whole.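 Each cell line was grown in a 96-well plate and treated with one concentration of compound for 48 hours. Values below 10 were considered active.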 Values without a mark were called inactive. The source made the active and inactive calls.
Each compound was assayed on HL-60(TB) leukemia (assay: NCI-60 one-dose screen, 48 h (100 = growth as untreated, 0 = no growth, -100 = all killed)). Settings: 10 µM unless noted.

| SMILES | growth |
| --- | --- |
| CCC1N=C(N)N=C(N)N1c1ccc(Cl)cc1 (configuration not stated) | 75.4% |
| CCN(CCC#N)c1ccccc1 | 98.1% |
| COc1ccc(C2CC(=O)Nc3c2c(C)nn3-c2nc3ccccc3[nH]2)cc1 (configuration not stated) | -17% (active) |
| Cc1ccc(N(C(=O)CCc2c[nH]c3ccccc23)[C@H](C(=O)Nc2ccc(Cl)cc2)c2cccc([N+](=O)[O-])c2)cc1 | 70.7% |
| COc1ccccc1OCC(=O)Nc1sc2c(c1C(N)=O)CCC2 | 50.1% |
| CC(=O)Nc1nc(C)c(C(=O)NNC(=O)Nc2ccccc2)s1 | 108% |
| COc1ccc(NC(=O)CSc2nnc(-c3cc(-c4ccccc4)nc4ccccc34)n2-c2ccccc2)cc1 | 105% |
| COc1cc(C2=NN(c3ccccc3)C(c3cccc(Nc4ccnc5cc(C(F)(F)F)ccc45)c3)C2)cc(OC)c1OC (configuration not stated) | 94.8% |
| O=Cc1cc2ccccc2nc1Nc1nccs1 | 99.5% |
| CCC(c1ccccc1)c1noc(CCN(CC)CC)n1 (configuration not stated) | 77.3% |
| COC(=O)CCC1=C(C)/C(=C/c2[nH]c(-c3ccc[nH]3)cc2OC)N=C1C | -23.3% (active) |
| C=CN(C(=O)N1CCN(c2cc3c(cc2F)c(=O)c(C(=O)O)cn3C2CC2)CC1)c1nc(-c2ccccc2)cs1 | 58.1% |
| COc1ccc(/C=C/C(=O)c2ccc(NC(=O)CN3CCN(c4cc5c(cc4F)c(=O)c(C(=O)O)cn5C4CC4)CC3)cc2)cc1 | 123% |
| CCCCCCOc1ccc(C(=N)N(CCCC)CCCC)c2ccccc12 | -49.6% (active) |
| COc1cccc(N2CCN(c3cccc(C)n3)CC2)c1 | 100% |
| N=C1c2nc3n(c2C(=O)c2nc4n(c21)CCCCC4)CCCCC3 | 103% |
| COc1ccc(/C=C/c2nc(Nc3ccc(S(=O)(=O)Nc4cc(C)on4)cc3)c3ccccc3n2)cc1 | 80.9% |
| O=S(=O)(Nc1ccccn1)c1ccc(N=Nc2ccc(O)c3ncccc23)cc1 | -30.6% (active) |
| COc1ccc2c(c1)C(=O)c1c-2c(=O)n(CCCN(C)C)c2cc(OC)c(OC)cc12 | 74.8% |

| SMILES | growth |
| --- | --- |
| Sc1ccc(Nc2c3ccccc3nc3ccccc23)cc1 | 31.7% |
| CCN1CCCC(Nc2cc(C)nc(/N=C(/N)Nc3ccc(Cl)c(Cl)c3)n2)C1 (configuration not stated) | -42.7% (active) |
| O=C(CCl)N1CCN(C/C=C/c2ccccc2)CC1 | 102% |
| COc1ccc(/C=C2\Oc3cc(OCCCN4CCCC4)ccc3C2=O)cc1 | 94.7% |
| c1cc(CNC23CC4CC(CC(C4)C2)C3)cc(C[N+](Cc2cccc(CNC34CC5CC(CC(C5)C3)C4)c2)(Cc2cccc(CNC34CC5CC(CC(C5)C3)C4)c2)Cc2cccc(CNC34CC5CC(CC(C5)C3)C4)c2)c1 (configuration not stated) | -29.5% [42 µM] (active) |
| Cc1ccc(NC(=O)c2ccccc2Cl)cc1 | 86.1% |
| COC(=O)CCCCCN=Cc1c(O)c(O)c(C(C)C)c2cc(C)c(-c3c(C)cc4c(C(C)C)c(O)c(O)c(C=NCCCCCC(=O)OC)c4c3O)c(O)c12 | 15.4% |
| Cc1c2cc[nH]c(=O)c2c(C)c2c1[nH]c1ccc(OC(=O)c3ccccc3)cc12 | 51.3% |
| CCN(CC)CCNC(=O)c1ccc(NC(C)=O)cc1 | 110% |
| O=c1[nH]c(=O)n(C2C[C@@H](O)[C@@H](CO)O2)cc1F (some centres not stated) | 27.1% |
| CCN(CC)S(=O)(=O)c1ccc(S(=O)(=O)N2CCC[C@@H](C(=O)N3CCN(c4nc(C(C)C)no4)CC3)C2)cc1 | 68.5% |
| O=C(O)C1[S][Sb]([CH](C(=O)O)[CH](C(=O)O)[Sb]2[S]C(C(=O)O)C(C(=O)O)[S]2)[S]C1C(=O)O (configuration not stated) | 94.3% |
| CS(=O)(=O)Nc1cc(-c2ccc3ncc(C#N)c(Nc4ccc(F)c(Cl)c4)c3c2)cnc1Cl | 0.119% (active) |
| CN(C)CCCN(c1nc(C(Cl)(Cl)Cl)ns1)c1nc(C(Cl)(Cl)Cl)ns1 | 24.4% |
| O=C1CN(c2ccccc2)C(=O)C1C(=O)Nc1ccc(Cl)c(Cl)c1 (configuration not stated) | 7.75% [100 µM] (active) |
| C/C(=N\Nc1ccccc1)c1ccc(NC2=CC(=O)c3ccccc3C2=O)cc1 | 80.6% |
| N#Cc1c(-c2ccc(Cl)cc2)nc(NN=Cc2ccco2)nc1N1CCOCC1 | 108% |
| CCN(CC)CCN1C(=O)c2c(c3c4ccccc4[nH]c3c3[nH]c4ccccc4c23)C1=O | 98.7% |
